Measured values taken from the supplement of paper PMC3334620.
In all, about 33,000 sequences were measured (“E-score (-0.5 to 0.5)”: median about -0.04, highest 2% from about 0.36 on). Many of the other results were omitted from the sample, so the highest values are more common in it than they were.

Each sequence was assayed against T1, Hmlalpha2 (UniProt P0CY09) (assay: PBM E-score (8-mer binding enrichment) (E-score (-0.5 to 0.5)); higher = stronger / more preferred TF binding). Details: protein concentration: 200 nM; construct: GST-full length.
T1 sequence: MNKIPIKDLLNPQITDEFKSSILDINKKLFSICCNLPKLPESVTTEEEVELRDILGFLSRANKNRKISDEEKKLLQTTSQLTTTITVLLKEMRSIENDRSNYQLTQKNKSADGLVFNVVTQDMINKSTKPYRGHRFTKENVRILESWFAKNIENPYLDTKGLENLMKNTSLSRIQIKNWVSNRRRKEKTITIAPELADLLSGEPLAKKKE
How it was run: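 Bound GST-tagged yeast transcription factors, applied at about 100-200 nM to double-stranded universal all-10-mer Agilent arrays, were detected with fluorescent anti-GST. Scans were normalised with masliner. A modified Wilcoxon-Mann-Whitney statistic, the E-score, was assigned to each ungapped eight-base word pooled with its reverse complement by the Universal PBM Analysis Suite.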
For GATGTTAC, the “PBM E-score” value was 0.304.
With AAACGCTC the “PBM E-score” value was -0.144.
With CACATGGA the “PBM E-score” value was 0.197.
With TTCATGAA the “PBM E-score” value was -0.00198.
For GCAAGCGA, the “PBM E-score” value was 0.0703.
With GTTCTGAA the “PBM E-score” value was 0.213.
With ATTCTGCA the “PBM E-score” value was -0.0444.
GAATGTAA was tested, and the “PBM E-score” value was 0.372.
For AAGCCAAC, the “PBM E-score” value was 0.00741.
With ACTCCCAC the “PBM E-score” value was -0.352.
CAACACGG was tested, and the “PBM E-score” value was 0.386.
CGCGTATC was tested, and the “PBM E-score” value was 0.219.
In the case of AAGGTAAC, the “PBM E-score” value was 0.0918.
With GCCGTGAA the “PBM E-score” value was -0.197.
In the case of CCATTGCG, the “PBM E-score” value was -0.262.
TAACATAA was tested, and the “PBM E-score” value was 0.422.
For CCACGGTA, the “PBM E-score” value was -0.0423.
For TTCACGAA, the “PBM E-score” value was 0.019.
For ATTTCTAC, the “PBM E-score” value was 0.234.
With AACATAAA the “PBM E-score” value was 0.28.
With ATATGTAC the “PBM E-score” value was 0.337.
With AAACAACC the “PBM E-score” value was 0.168.
With TGTTTAAA the “PBM E-score” value was 0.34.
In the case of GAAACATA, the “PBM E-score” value was 0.192.
With CAAGTACA the “PBM E-score” value was 0.266.
In the case of ACATGTCA, the “PBM E-score” value was 0.402.
In the case of CTGTTAAG, the “PBM E-score” value was 0.255.
For TGCTTACA, the “PBM E-score” value was 0.305.
In the case of GTCGTGCA, the “PBM E-score” value was 0.0844.
With TCTACAAA the “PBM E-score” value was 0.252.
For ACTCATAC, the “PBM E-score” value was -0.00755.
In the case of GACGTGTA, the “PBM E-score” value was 0.41.
AAAACAGA was tested, and the “PBM E-score” value was 0.137.
With ACGCCGAG the “PBM E-score” value was -0.0454.
In the case of GATTACCA, the “PBM E-score” value was 0.087.
In the case of GTTTTGAA, the “PBM E-score” value was 0.315.
For ATCTCGTA, the “PBM E-score” value was 0.191.
For AGATGGTG, the “PBM E-score” value was -0.0243.
With GTATGCCA the “PBM E-score” value was -0.254.
ATGTGTTG was tested, and the “PBM E-score” value was 0.39.
In the case of GACATATA, the “PBM E-score” value was 0.163.
With CACATAGA the “PBM E-score” value was 0.0951.
With ACTGTGTC the “PBM E-score” value was 0.174.
With TAGCGTAA the “PBM E-score” value was 0.278.
For TGTGGGAA, the “PBM E-score” value was 0.00853.
For AACACAGG, the “PBM E-score” value was 0.247.
GCGTGTCA was tested, and the “PBM E-score” value was 0.382.
ATGTTAAC was tested, and the “PBM E-score” value was 0.448.
With CGTCCTAA the “PBM E-score” value was -0.108.
In the case of ATCAAAAA, the “PBM E-score” value was 0.0225.
For GGATTACA, the “PBM E-score” value was 0.444.
In the case of ACTACACG, the “PBM E-score” value was 0.454.
For TCTTAACA, the “PBM E-score” value was 0.404.
With CTTAAAAC the “PBM E-score” value was 0.201.
With CAACACCA the “PBM E-score” value was 0.207.
CAAGTCTG was tested, and the “PBM E-score” value was -0.00344.
For AACATTGC, the “PBM E-score” value was 0.191.
In the case of ACGTAGAG, the “PBM E-score” value was 0.224.
For ACCATGCA, the “PBM E-score” value was 0.106.
AGATCCTA was tested, and the “PBM E-score” value was -0.165.
With AAGTAATA the “PBM E-score” value was 0.24.
With ACTGTTAG the “PBM E-score” value was -0.13.
For ATGTGTTA, the “PBM E-score” value was 0.429.
In the case of TACAAGGA, the “PBM E-score” value was 0.291.
In the case of TCACCTGA, the “PBM E-score” value was -0.136.
With AATTTACC the “PBM E-score” value was 0.12.
With ACAACATC the “PBM E-score” value was 0.263.
TATTAACA was tested, and the “PBM E-score” value was 0.428.
AATTACAG was tested, and the “PBM E-score” value was 0.307.
In the case of TGTAATAA, the “PBM E-score” value was 0.45.
In the case of GAATTTGA, the “PBM E-score” value was -0.109.
CTATTACC was tested, and the “PBM E-score” value was -0.0498.
In the case of GTGTAAAA, the “PBM E-score” value was 0.467.
AGATTACT was tested, and the “PBM E-score” value was 0.141.
In the case of AAAGGCTC, the “PBM E-score” value was -0.223.
TACGCGTA was tested, and the “PBM E-score” value was 0.409.
In the case of CCGTGTAC, the “PBM E-score” value was 0.422.
For CTAAACAC, the “PBM E-score” value was 0.296.
With GTACCCTA the “PBM E-score” value was -0.0877.
With GTCATGCA the “PBM E-score” value was 0.133.
GCATAACA was tested, and the “PBM E-score” value was 0.307.
ACACGCAG was tested, and the “PBM E-score” value was 0.313.
In the case of CGTGTGTC, the “PBM E-score” value was 0.2.
For ATATAGGA, the “PBM E-score” value was 0.0657.
With CCTACACC the “PBM E-score” value was -0.00672.
With ATTTGTAA the “PBM E-score” value was 0.344.
In the case of CGTAACAA, the “PBM E-score” value was 0.228.
